High-throughput results (PubChem BioAssay)
HT1080NT lethal: kills 2HG-producing HT-1080-NT fibrosarcoma cells; Potency, µM (highest dose often 46.1 µM), without a hit: at the highest dose activity, negative = less viability, hits mostly cytotoxic; HT-1080-NT fibrosarcoma viability, CellTiter-Glo ATP luminescence, 48 h; 1.6% of 360,000 active;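 further: NT is the 2HG producing partner of a matched IDH1 knockdown line; potency means the concentration at half of the fitted maximal effect; 0% = DMSO-treated cells and -100% = media-only wells without cells; nearly all actives have a fitted effect of over 55% in size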
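Toxicity toward the 2HG-producing NT line was scored as %Activity, normalised to DMSO and no-cell wells, from CellTiter-Glo luminescence after 48 hours' treatment.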
HT1080 IDH1KD tx: toxicity to HT-1080 IDH1 knockdown cells (counter line); HT-1080 IDH1 knockdown viability, ATP luminescence, 48 h; Potency, µM (doses to about 46.1 µM), for the others: at the top dose activity, negative = toxicity, usual class: cytotoxic; 2% of 360,000 active;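 further: potency means the concentration at half of the fitted maximal effect; 0% = DMSO wells and -100% = cell-free medium wells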
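After a 2 h attachment period, IDH1KD HT-1080 cells took pin-transferred compound for 48 h at 37 °C; ATP-based luminescence after 10 min room-temperature reagent incubation reported viability.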
TDP1 cell noCPT: qHTS for Inhibitors of human tyrosyl-DNA phosphodiesterase 1 (TDP1): qHTS in cells in absence of CPT; 15% of 420,000 active; AID 686978, 2013; DT40 Tdp1-/- hTDP1 cells, no CPT, ATP luminescence, 48 h; Potency, µM (doses to about 46.2 µM), without a hit: top-dose activity change, negative = growth inhibition, usual class: inhibitors; further: potency means the concentration at half of the fitted maximal effect; nearly all actives have a fitted effect of over 55% in size
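Growth of hTDP1-complemented DT40 Tdp1-knockout cells is measured by ATP luminescence after at least 48 hr compound exposure at 37 °C, with DMSO substituting for the 20 nM CPT used in the parallel screen.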
12-LOX inh: inhibitors of human 12S-lipoxygenase ALOX12; AID 1671190; purified 12hLO, xylenol orange hydroperoxide absorbance; P18054; Potency, µM (top dose mostly 108 µM), inactives show top-dose activity change, negative = inhibition, actives largely listed as inhibitors; 1.1% of 580,000 active; further: potency means the concentration at half of the fitted maximal effect
Target sequence (P18054 whole entry, looked up): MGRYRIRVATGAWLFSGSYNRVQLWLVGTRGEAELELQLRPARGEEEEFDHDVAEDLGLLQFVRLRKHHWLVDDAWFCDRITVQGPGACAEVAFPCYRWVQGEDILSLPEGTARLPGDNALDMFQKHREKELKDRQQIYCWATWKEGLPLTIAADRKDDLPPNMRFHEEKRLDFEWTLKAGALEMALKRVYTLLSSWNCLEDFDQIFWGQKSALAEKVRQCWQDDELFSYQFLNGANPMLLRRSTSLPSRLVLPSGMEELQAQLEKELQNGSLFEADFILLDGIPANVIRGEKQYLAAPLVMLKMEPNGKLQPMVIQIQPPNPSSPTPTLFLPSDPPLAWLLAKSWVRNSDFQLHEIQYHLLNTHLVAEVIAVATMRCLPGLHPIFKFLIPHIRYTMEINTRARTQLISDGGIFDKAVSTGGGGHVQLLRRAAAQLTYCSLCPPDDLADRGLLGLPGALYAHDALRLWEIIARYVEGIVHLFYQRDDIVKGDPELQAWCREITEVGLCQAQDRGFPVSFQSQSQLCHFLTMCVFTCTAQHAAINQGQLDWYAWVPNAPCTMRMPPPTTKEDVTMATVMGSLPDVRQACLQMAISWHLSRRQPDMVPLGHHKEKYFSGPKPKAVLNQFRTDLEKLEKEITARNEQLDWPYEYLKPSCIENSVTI
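Purified human 12hLO at 150 nM in 25 mM Hepes, 0.01% Triton X-100, pH 7.0, preincubated 15 min at room temperature with compound. Reaction started with 40 uM arachidonic acid, 30 min at room temperature. Hydroperoxide measured by Fe-xylenol orange, 573/405 nm absorbance ratio.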
IL-1B inflam inh: blocks inflammasome-driven IL-1 beta release; THP-1 LPS/ATP IL-1B secretion, AlphaLISA, 16 h; active compounds read low; activity change, % at 57.5 µM; 4.7% of 360,000 active; AID 743279; in the data active means activity change below about -50%; inconclusive means mostly about -30% to -49%
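Secreted IL-1B measured by AlphaLISA bead assay after 16 h compound exposure of THP-1 cells; compounds (final up to 57.5 uM) added 1 h before LPS (250 ng/mL) and ATP (1.25 mM) stimulation; lower signal means less secretion.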
TDP1 cell CPT: growth inhibition of DT40 Tdp1-/-;hTDP1 cells with camptothecin (screen for TDP1 inhibitors); 12% of 420,000 active; Potency, µM (top dose mostly 46.2 µM), without a hit: top-dose activity change, negative = growth inhibition, actives largely listed as inhibitors; chicken DT40 Tdp1-/-;hTDP1 cells + 20 nM CPT, ATP luminescence, 48 h; AID 686979; further: potency means the concentration at half of the fitted maximal effect; nearly all actives have a fitted effect of over 55% in size
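Chicken DT40 Tdp1-/- cells stably complemented with human TDP1 were seeded at 400 cells/well in medium containing 20 nM camptothecin, exposed to pin-transferred compounds, and grown at 37 °C for at least 48 hr. Viability was read as ATP luminescence.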
* = called active by the depositor; ? = inconclusive; · = no result given; [ ] = remark or other dose. Many of the other results were omitted from the sample, so hits are more common in it than they were. Unless noted, the call rests on the fitted dose curve; in most records, active means well fitted curve in the direction sought with a large enough effect; inconclusive means small, poorly fitted or top-dose-only effect, or another doubt; inactive means no such curve, though single readings can be large; an effect the other way counts as inactive or inconclusive. Unless noted, on the % scale 0 is the no-effect control and ±100 the full control effect.

SMILES	HT1080NT lethal	HT1080 IDH1KD tx	TDP1 cell noCPT	12-LOX inh	IL-1B inflam inh	TDP1 cell CPT
CC(C)CCn1cnc2c1c(=O)n(CC(=O)NCC1CCCO1)c(=O)n2Cc1ccccc1 (centres undefined)	·	·	·	15%	·	·
O=C(CSc1cccc2cccnc12)Nc1cccc(S(=O)(=O)N2CCOCC2)c1	-2%	1%	-4%	-5%	14	0%
CC(C)C(CNC(=O)c1cc(-c2ccncc2)nc2ccccc12)N(C)C (centres undefined)	·	·	·	10%	·	·
CC(C)(C)C(=O)N1CCN(c2ccc([N+](=O)[O-])c(NCc3cccnc3)c2)CC1	-12%	-21%	4.1µM*	-27%	-5	4.1µM*
CC(=O)N1CCN(c2ccc(NC(=O)COc3ccc(Cl)cc3Cl)cc2)CC1	-7%	-26%	18µM*	?	?	23µM*
O=C1Nc2ccc(-c3ccccc3F)cc2C(=O)N2CCN(C(=O)NC3CCCCC3)C[C@H]12	·	·	·	-5%	·	·
Cc1cc(C)c(S(=O)(=O)NCc2ccc3c(c2)cc(C)n3C)c(C)c1	-4%	-3%	23µM*	14%	36	?
CCc1cccc2c(C(=O)CCl)c[nH]c12	?	15µM*	21µM*	-14%	-95*	15µM*
CN(C)/C=C\C(=O)c1ccc(Br)cc1	·	·	·	4µM*	·	·
COc1ccc(OC)c(Nc2nc(N)nc(CSc3nnc(N)s3)n2)c1	2%	4%	-9%	0%	8	-12%
FC(F)(F)c1cccc(NC(=S)NCc2ccccc2)c1	?	?	23µM*	?	-2	21µM*
CC(C)NC(=O)CNC(=O)c1cc(-c2ccc(F)cc2)nc2ccccc12	·	·	·	-5%	·	·
CCN1CCN(Cc2ccc(NC(=O)c3cc(NC(=O)c4ccc5n[nH]nc5c4)cc(OC)c3)cc2C(F)(F)F)CC1	1%	11%	-7%	6%	2	12%
CCN1CCN(Cc2ccc(NC(=O)c3ccc(C)c(NC(=O)C[C@@H]4NC(=O)[C@H](Cc5ccccc5)NC4=O)c3)cc2C(F)(F)F)CC1	9%	0%	0%	45%	64	5%
COc1cccc(C(=O)O/N=C(\N)c2ccncc2)c1OC	-1%	8%	?	-19%	-7	?
Cc1ccc(-c2onc(C)c2C)cc1S(=O)(=O)N1CCC(C)CC1	·	·	?	-15%	·	21µM*
COc1ccc(NC(=O)Cn2cnc3ccc(S(=O)(=O)N4CCC(C)CC4)cc3c2=O)cc1OC	·	·	?	-28%	·	26µM*
CCCNC(=O)C1COC2(CCN(C(=O)c3ccc(F)cc3)CC2)N1C(=O)c1ccccc1 (centres undefined)	·	·	·	61%	·	·
COc1ccc(C[C@@H]2CN3C(=NC[C@@H]3C)N2C[C@H](C)NC(=O)c2ccc(C)c(Br)c2)cc1	-27%	0%	15µM*	-21%	-17	18µM*
Cc1ccc(N=C2NC(=O)/C(=C/c3cccnc3)S2)cc1C	0%	-3%	-21%	?	0	-16%
COc1cc(OC)cc(C(=O)NCC(=O)OCC(=O)/C=C2/N(C)c3ccccc3C2(C)C)c1	?	-10%	16µM*	-7%	-60*	?
CCn1nc(C(=O)N(C)CCOc2ccccc2C)c2ccccc2c1=O	·	·	·	2%	·	·
CNc1oc(Cc2ccccc2)nc1S(=O)(=O)c1ccccc1	-17%	?	6.5µM*	·	0	15µM*
O=C(CSc1ncc(-c2ccccc2)o1)Nc1cccc(F)c1	·	·	·	-5%	·	·
COc1cc(/C=C(/C#N)C(=O)Nc2ccc(C)cc2)ccc1Oc1nc(Cl)ncc1F	?	?	16µM*	-25%	0	23µM*
SMILES	HT1080NT lethal	HT1080 IDH1KD tx	TDP1 cell noCPT	12-LOX inh	IL-1B inflam inh	TDP1 cell CPT
CCCCCCSc1cc(-c2nc3cc(C)ccn3c2NC2CCCCC2)ccc1OC	1%	6%	16µM*	-17%	-21	?
Fc1ccccc1-c1nnc(SCc2cccc3ccccc23)n1C1CC1	·	·	·	0%	·	·
Cc1cc(C)cc(NC(=O)c2c(C)oc3ncnc(N4CCCCC4)c23)c1	·	·	·	-8%	·	·
O=C1/C(=C/c2cccnc2)SC(=S)N1CC1CCCO1 (centres undefined)	-2%	-19%	?	-8%	-103*	-4%
CCN(CC)CCNC(=O)C1CCCN(S(=O)(=O)c2ccccc2)CCC(=O)NCC1 (centres undefined)	·	·	·	37%	·	·
O=C1NC[C@H](c2ccccc2)OC(=O)[C@H](Cc2ccc(F)cc2)CC/C=C/C[C@H]1CC(=O)N(CCO)Cc1ccccc1	26µM*	·	?	?	?	26µM*
Cc1sc2ncnc(N3CCC(C(=O)NNC(=O)c4ccc(Cl)cc4)CC3)c2c1C	-9%	-6%	15µM*	1%	-81*	16µM*
COc1ccccc1N1CCN(CCCNC(=O)c2cnn(-c3ccccc3)c2C2CCN(C(=O)OC(C)(C)C)CC2)CC1	·	·	16µM*	0%	·	16µM*
Clc1cccc(Cc2c(-c3ccccc3)nc3ccc(Br)cn23)c1	-27%	-27%	?	?	0	?
c1ccc(OCCCCN2CCC(c3nc4ccccc4s3)CC2)cc1	·	·	·	0.89µM*	·	·
Cn1c(CC(=O)Nc2cccc(C(F)(F)F)c2)nnc1SCC(=O)c1ccc(C#N)cc1	·	·	·	17%	·	·
COc1cc(/C=c2/sc3nc(-c4ccccc4)c(-c4ccccc4)n3c2=O)cc(OC)c1OC	1%	0%	10µM*	6%	3	6.5µM*
COc1ccc(CNC(=O)N2CCC(Cc3ncc(C)n3C(C)C)C2)cc1 (centres undefined)	·	·	·	11%	·	·
CCN(CC)S(=O)(=O)c1ccc(C)c(NC(=O)COc2ccc3c(C)cc(=O)oc3c2)c1	10%	10%	?	-4%	20	?
CC(=O)Nc1cccc(-c2nnc(SCC(=O)c3cc([N+](=O)[O-])ccc3Br)o2)c1	·	·	5.2µM*	-4%	·	5.2µM*
COc1ccccc1CSc1nc2ccccc2s1	·	·	·	-4%	·	·
COC(=O)c1ccc(NC(=O)CN2CCN(S(=O)(=O)c3ccc(Br)cc3)CC2)cc1	-14%	-11%	18µM*	-8%	0	?
CC(C)Cn1c2nc3ccccc3nc2c2c(=O)n(CCN3CCOCC3)cnc21	-1%	-6%	?	-4%	-56*	?
COc1ccc(Cc2nc3ccc(C(=O)N4CCCC4)cc3o2)cc1OC	2%	-9%	21µM*	-29%	0	?
Cc1ccc(C)c(N2CCN(S(=O)(=O)c3cn(C)cn3)CC2)c1	-9%	-4%	-12%	0%	5	-3%
CSc1cccc(NC(=O)c2cc(S(=O)(=O)N3CCc4ccccc43)cn2C)c1	-7%	-13%	26µM*	4%	-15	15µM*
COc1ccc(CCNC(=O)c2ccc3c(c2)CCN3S(=O)(=O)c2ccccc2)cc1OC	·	·	?	-15%	·	16µM*
CCOc1ccccc1/C=C(/C#N)C(=O)c1cccc(OC)c1	·	·	·	-46%	·	·
